Screening results as filed in PubChem BioAssay.
MK inhibit – blocks S. pneumoniae mevalonate kinase | purified MK, PK/LDH-coupled NADH absorbance 340 nm | inhibition, % at 10 µM | actives 0.48% (n = 65,000) | AID 555;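 active = ranked among the strongest by inhibition in the single 10 µM screen, a fixed top-ranked set picked for dose follow-up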
NADH coupling – inhibition of NAD/NADH coupling enzymes, library profiling; coupled PK/LDH NADH assays, four targets; IC50, µM (highest dose often 10 µM); actives 0.02% (n = 65,000); AID 774;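 active = single-dose screening hits from any of four coupled enzyme assays that gave an IC50 when retested across doses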;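 also: the DPM-DC format reads NADH fluorescence rather than 340 nm absorbance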
Abs 340nm – absorbance at 340 nm | fold change at 10 µM | 65,000 tested, under 10 active | AID 708 | compound absorbance at 340 nm, fold over control;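 active = at 10 µM dose, initial 340 nm absorbance at least 2 fold that of control wells; inactive = change under 2 fold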;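 also: initial absorbance extrapolated from kinetic A340 decline of NADH oxidation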
Spn PMK inh – inhibitors of Streptococcus pneumoniae phosphomevalonate kinase; purified PMK, PK/LDH-coupled NADH absorbance 340 nm; actives 0.49% (n = 65,000); inhibition, % at 10 µM;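 active = top-ranked compounds by inhibition in the single 10 µM screen, taking a fixed number of the strongest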
Spn DPM-DC inh – S. pneumoniae DPM-DC inhibition. purified DPM-DC, PK/LDH coupled NADH fluorescence. actives 0.49% (n = 65,000). calls only at 10 µM;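 active = the 320 compounds with the highest percent inhibition in the single-dose primary screen, excluding strongly autofluorescent ones, cut at about 32% in these data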;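 also: kinetic rate of NADH fluorescence loss reporting ADP formed by the decarboxylase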
Autofluor 339 – intrinsic fluorescence of library compounds, ex339/em460 – biochemical, MLSMR library, data from DPM-DC assay, artefact control, profiling panel; actives 5.5% (n = 65,000); compound autofluorescence, ex339/em460 nm, NADH buffer; active compounds read high; 1 = no-compound wells, NADH background; fluorescence fold increase at 10 µM;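 active = at 10 µM, mean starting fluorescence two-fold or more over control wells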;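 also: signal is the first read of a kinetic run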
Each line names hits and unclear results; the compound was inactive in the other large screens. The list is not random: actives were taken first. Their share in the collection is about 6.5%.

CCOC(=O)C1CCN(C(=O)c2cnn3c(C)cc(C)nc23)CC1	Autofluor 339 3.45
CNC(=O)c1[nH]cnc1C(=O)Nc1cccc(OC)c1	none
CC(=O)N1CCN(c2nc(CC(C)C)c3c(c2C#N)CCC3)CC1	Autofluor 339 2.3 (not shown: Spn DPM-DC inh)
CSc1nnc2c3c4c(sc3nc(-n3nc(C)cc3C)n12)COC(C)(C)C4	Autofluor 339 3
COCCn1nnnc1CN(Cc1cccnc1)Cc1cc2cc(OC)ccc2[nH]c1=O	Spn DPM-DC inh active, Autofluor 339 2.2
CC(=O)Nc1ccc(NS(=O)(=O)Cc2ccccc2)cc1	none
CCOC(=O)N1CCC(NC(=O)c2cnn3cccnc23)CC1	Autofluor 339 2.15
Cc1nn(-c2ccccc2)c2sc(C(=O)OCC(=O)N3CCCCC3)cc12	Autofluor 339 4.01 (not shown: Spn DPM-DC inh)
CCCC(=O)Nc1nn(C)c2nc3c(C)cccc3cc12	none
CCc1cc(=O)oc2cc3oc(C)c(C)c3cc12	none
Cc1ccc2[nH]c(=O)c(CN(CCN3CCOCC3)C(=O)Nc3ccccc3F)cc2c1	MK inhibit active
CCOC(=O)c1cnn2c(C(F)(F)F)cc(-c3ccco3)nc12	Autofluor 339 4.33 (not shown: Spn DPM-DC inh)
CC(C)Cn1nc(NC(=O)C2CCCO2)c2cc3ccccc3nc21 (configuration not stated)	Autofluor 339 2.1
Cc1ccc(-c2nsc3c(N4CCC(C(N)=O)CC4)ncnc23)cc1	none
CCN(CC)c1ccc(NC(=O)C2CCCN(S(=O)(=O)c3cnc[nH]3)C2)c(C)c1 (configuration not stated)	none
O=C(CN1CCN(c2ncccn2)CC1)Nc1ccccc1-n1cccc1	none
COc1cccc(-c2noc(C3CCCN(S(=O)(=O)c4cccc(Cl)c4C)C3)n2)c1 (configuration not stated)	none
CCOc1ccc2nc(NC(NC(=O)CC)(C(=O)OC)C(F)(F)F)sc2c1 (configuration not stated)	none
COC(=O)c1ccc(-c2ccc(CNCC(O)c3ccccc3)o2)cc1 (configuration not stated)	Autofluor 339 2.93 (not shown: Spn DPM-DC inh)
COc1ccccc1-c1cc(C(=O)NC(C)C)no1	none
CCOc1ccc(CCNC(=O)Cc2nn[nH]n2)cc1OCC	none
CC(C)c1nc2oc3c(NCc4cccnc4)ncnc3c2c2c1CCC2	Autofluor 339 2.1
Nc1c(C(O)(C(F)(F)F)C(F)(F)F)ccc2ccccc12	none
Nc1ccc2c3c(cccc13)CC2	Autofluor 339 2.3 (not shown: Spn DPM-DC inh)
c1ccc(CCNc2ncnc3nc[nH]c23)cc1	none
CCOc1cc2[nH]c(=O)n(CCCCC(=O)NC3CCCCCC3)c(=O)c2cc1OCC	Autofluor 339 2.3
O=C1Nc2ccc(S(=O)(=O)NCc3ccccn3)c3cccc1c23	Autofluor 339 3.8 (not shown: Spn DPM-DC inh)
O=C(NCCO)c1nc(NCCO)c2ccccc2n1	none
O=S(=O)(CCc1ccccc1)N1CCOCC1	none
Nc1ccc(C(=O)OCc2nc3ccccc3[nH]2)cc1	none
Cc1cc(C)c2c(n1)nn1c(N3CCN(c4ccccc4C)CC3)cc(C)nc21	Autofluor 339 2.8 (not shown: Spn DPM-DC inh)
CN(C)S(=O)(=O)NCc1ccc2c(c1)OCO2	none
CN1/C(=N\O)c2cccc3cccc1c23	Autofluor 339 2.2
CC1(C)CC(=O)C=C(Nc2ccccc2F)C1	none
CC(C)Cc1nc(N2CCOCC2)c(C#N)c2c1COC(C)(C)C2	Autofluor 339 2.4 (not shown: Spn DPM-DC inh)
CCOc1cc(S(=O)(=O)N2CCN(Cc3ccccc3)CC2)ccc1Br	none
Cc1c(O)c(CN2CCCC2)cc2c3c(c(=O)oc12)CCC3	Autofluor 339 3.7 (not shown: Spn DPM-DC inh)
O=C(CN(C(=O)CNS(=O)(=O)c1ccccc1)c1ccc2c(c1)OCCO2)NCc1ccco1	none
COc1ccc(-c2cc(C(F)F)n3ncc(C(=O)N4CCSCC4)c3n2)cc1	Autofluor 339 3.46 (not shown: Spn DPM-DC inh)
C=CCNC(=O)c1c(N)n(-c2cccc(S(N)(=O)=O)c2)c2nc3ccccc3nc12	Autofluor 339 2.1 (not shown: Spn DPM-DC inh)
N#CCCC12CCCCC1=Nc1ccccc12 (configuration not stated)	none
N#Cc1nc(-c2ccc(Cl)cc2)oc1NCc1ccco1	Autofluor 339 2.1 (not shown: Spn DPM-DC inh)
CN(C)c1nc2n(c(=S)n1)CCS2	none
COc1ccc(-c2csc(N(CC3CCCO3)C(=O)c3ccco3)n2)cc1 (configuration not stated)	Autofluor 339 2.7
COc1cc2c(cc1OC)C(c1cc3cc(OC)c(OC)cc3[nH]c1=O)N(C(=O)C1CC1)CC2 (configuration not stated)	Autofluor 339 2.6
CCN(CC)C(=O)CSc1nnc(-c2ccccn2)n1-c1ccc(C)c(C)c1	none
CCOc1ccc(S(=O)(=O)Nc2ccccc2C(=O)NCc2ccco2)cc1	Autofluor 339 4.92 (not shown: Spn DPM-DC inh)
O=C(Nc1ccc2oc(-c3ccccc3)nc2c1)c1ccncc1	none
Cc1ccccc1OCCN1C(=O)NC2(CCc3ccccc32)C1=O (configuration not stated)	none
COc1ccc2c(c1)N(C)C(=O)CC(c1ccccc1)=N2	none
COc1ccc(S(=O)(=O)Nc2nnc(C)s2)cc1	Spn PMK inh 30.0
CC(C)OCCCn1c(=N)c(C(N)=S)cc2c(=O)n3ccccc3nc21	none
CC1CC(C)CN(S(=O)(=O)c2ccc(C(=O)Nc3nnc(-c4cccs4)o3)cc2)C1 (configuration not stated)	Autofluor 339 3.8 (not shown: Spn DPM-DC inh)
CCOc1ccc2[nH]c(=O)c(=O)[nH]c2c1	Autofluor 339 2.2
Cc1ccc2cc(CN(CCO)Cc3nnnn3Cc3ccc(F)cc3)c(=O)[nH]c2c1	none
CCOc1ccc(-c2nc(-c3ccccc3)no2)cc1OCC	none
Nc1nnc(-c2cc3ccccc3oc2=O)s1	Autofluor 339 3 (not shown: Spn DPM-DC inh)
COc1cc(NC(=O)c2ccco2)c(OC)cc1NC(=O)c1cc(OC)c(OC)c(OC)c1	none
CC1(C)Cc2c(sc3nc(SCC#N)n(C4CCCCC4)c(=O)c23)CO1	none
Cc1c(C)c2cc(Cl)c(OCc3nn[nH]n3)cc2oc1=O	Autofluor 339 3.78 (not shown: Spn DPM-DC inh)
Fc1ccc2[nH]c3c(N4CCN(C5CCCCC5)CC4)ncnc3c2c1	Autofluor 339 2.3 (not shown: Spn DPM-DC inh)
CCOC(=O)N1CCN(c2ncnc3c2oc2nc(CC(C)C)c4c(c23)CCC4)CC1	none
O=c1[nH]c(=O)n(Cc2ccco2)c2c1C(C(F)(F)F)(C(F)(F)F)N=C(C1CCCCC1)N2	Autofluor 339 2.1
CC(=O)c1sc(NC(=O)C2(F)C(F)(F)C(F)(F)C(F)(F)C(F)(F)C2(F)F)nc1C	none
O=C(CSc1nnnn1Cc1ccccc1)NCCc1ccccc1	Spn DPM-DC inh active
